The panel holds about 79,000 compounds, 15% with a hit somewhere; the sample as a whole holds those more often. Activity calls are given as the source filed them. Cut-off read from the data, not from the text of the source: active = growth inhibition above about 70%; inactive = the rest.

This assay can be described thus: NCI Yeast Anticancer Drug Screen. Data for the rad50 strain (AID 155).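 Note: 0% = growth of vehicle-only cultures of the same strain.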 As to conditions: S. cerevisiae rad50 strain growth inhibition; at 50.0 µM; stronger effect = higher value. The method, boiled down:
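Relative growth inhibition (compound vs vehicle) was measured in yeast with a defined repair-gene alteration.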
With `CN1C/C(=C/c2ccc(N(C)C)cc2)C(=O)/C(=C/c2ccc(N(C)C)cc2)C1`, the growth inhibition was -2.45% (inactive).
As for `CCOC(=O)c1nc2ccccc2nc1NCc1ccc(Cl)cc1Cl`, the growth inhibition was 6.45% (inactive).
As to `N#CC(C#N)=Cn1c(=S)[nH]c2ccc([N+](=O)[O-])cc21`, the growth inhibition is -13.4% (inactive).
The same measure for `Cn1c(=O)c2nc3c(=O)n(C)c(=O)n(CC(N)=O)c3nc2n(C)c1=O`: 28.2% (inactive); for `CCOC(=O)C(Cc1ccc(N=NN(C)C)cc1)NC(=O)CC1c2ccccc2-c2ccccc21` (stereo not given): 13.8% (inactive); for `[Cu+2].[Cu+2].[O-]c1ccccc1C=Nc1ccccc1[O-].[O-]c1ccccc1C=Nc1ccccc1[O-]`: 7.25% (inactive).
With `NC(C1SCCS1)C(O)C(O)C(O)CO` (stereo not given) the figure was -5.55% (inactive); with `NS(=O)(=O)c1nc(S(=O)(=O)O)c2[nH]cnc2n1`, 3.7% (inactive); with `COc1cc(C=O)c([N+](=O)[O-])cc1OC`, 14.2% (inactive).
The same measure for `CC(NC(=O)C(C)NC(=O)C(N)CCP(C)(=O)O)C(=O)O` (stereo not given): -20.6% (inactive).
Take `Cc1c[n+]([O-])cc(C)c1N=Nc1ccc(N(C)C)cc1`: the growth inhibition was 2.55% (inactive).
As to `C[n+]1ccccc1C(=O)O`, the growth inhibition is 29.3% (inactive).
`CC(O)CNCc1ccc(N(C)C)cc1` (stereo not given): the growth inhibition was -15.8% (inactive).
`CC(=O)Nc1cc2c(cc1C=O)OCO2`: the growth inhibition is 19.6% (inactive).
With `COc1cccc(C2c3cc4c(cc3OC(N3CCCCC3)C2C)OCO4)c1OC` (stereo not given) the figure was 33.1% (inactive).
The same measure for `COC(=O)c1ccc(SCCC(=O)CNc2nc(N)nc(N)c2[N+](=O)[O-])cc1`: 32.1% (inactive).
With `Nc1ccccc1C(F)(F)F` the figure was 2.45% (inactive); with `O=C(O)CCC1CCCO1` (stereo not given), -5.4% (inactive); with `C=C1C(=O)O[C@H]2[C@H]1CC(=O)/C(C)=C/CC[C@@]1(C)O[C@@H]21`, 32.7% (inactive).
Turning to `CCOC(=O)c1c(C)[nH]c(=S)c(C#N)c1-c1cccc2ccccc12`, the growth inhibition was -10% (inactive).
For `O=C1c2ccccc2C(=O)c2c1cc1c(c2O)OCO1`, the growth inhibition is 23.4% (inactive).
Turning to `Cc1cc2c(C(C)C)c(O)c(O)c(C=Nc3cccc(O)c3)c2c(O)c1-c1c(C)cc2c(C(C)C)c(O)c(O)c(C=Nc3cccc(O)c3)c2c1O`, the growth inhibition is 27.8% (inactive).
As to `c1ccc2c[n+](CCCC[n+]3ccc4ccccc4c3)ccc2c1`, the growth inhibition is 46.5% (inactive).
As to `CC1CCC2C(C)C3C(CC4C5CC=C6CC(O)CCC6(C)C5CCC43COC(=O)c3ccccc3)N2C1` (stereo not given), the growth inhibition was 44.4% (inactive).
With `CC1C(C)C1(c1ccccc1)C(C)(C)O` (stereo not given) the figure was 8.55% (inactive); with `CCOC(=O)C(CSC(=O)c1ccccc1)NC(=O)OCc1ccccc1` (stereo not given), 40.4% (inactive); with `CC1=CC(C)(C)NC(=S)N1c1cccc2c(S(=O)(=O)O)cccc12`, 5.05% (inactive).
As for `CCOc1ccccc1C=C1c2ccccc2C(=O)c2ccccc21`, the growth inhibition is 10.3% (inactive).
As for `CN(C)C=Nc1cc2c(cc1Br)-c1ccccc1C2=O`, the growth inhibition was 3.05% (inactive).
`CCOC(=S)SCCSC`: the growth inhibition was 11.7% (inactive).
Regarding `CC(=O)N(c1ccc(F)c(F)c1)c1ccc(F)c(F)c1`, the growth inhibition was -18.3% (inactive).
The same measure for `CSc1nc2c(c(=O)n1C)N=C(c1ccc(Cl)cc1)CC(c1ccccc1)N2` (stereo not given): 16% (inactive); for `CCC1=NO[C@@H](C(=O)OCc2ccccc2)[C@H]1C`: -12.2% (inactive).
With `CC1CCC2(CC1)CC(=O)N(N1CCCCC1)C2=O` (stereo not given) the figure was 11.3% (inactive).
With `OC1(c2ccccc2)CCN(C/C=C/c2ccccc2Cl)CC1` the figure was 66.1% (inactive); with `Cn1c2ccccc2c(=O)c2cc(NC(=O)CCCCCCCC(=O)Nc3ccc4c(c3)c(=O)c3ccccc3n4C)ccc21`, -10.7% (inactive); with `CCCCNC(=O)c1cccc(OC)c1OC`, 2.25% (inactive).
As for `O=C(O)CCS.[Cu+2]`, the growth inhibition is -11.8% (inactive).
With `CCCCCCCCn1nnnc1N` the figure was -1.1% (inactive); with `CCOC(=O)NC1CCc2ccccc2C1` (stereo not given), 5.95% (inactive).

Values taken from PubChem BioAssay (NCI).
